In PubChem BioAssay AID488969 (Vanderbilt High Throughput Screening Facility, 2010):
Over roughly 110,000 compounds, “z-score” has its median near -0.1; the highest 2% begin near 2. This excerpt belongs to a sample that is enriched for the highest values. The source made the active and inactive calls.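 Rule for the calls: active = z-score in the third read window above 3 or below -3; inactive = the rest.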

Target: Metabotropic glutamate receptor 8 (Rattus norvegicus) (UniProt P70579)
Assay: mGluR8 Gi/Go-coupled signaling modulation – cell-based, rat, thallium flux, HTS, primary screen (AID 488969)
Conditions: HEK293 rat mGluR8, GIRK (G protein-gated inwardly rectifying potassium channel) thallium flux, FluoZin2; at 10 µM; stronger effect = higher value; submaximal glutamate (EC20) added with thallium

Metabotropic glutamate receptor 8 (Rattus norvegicus), sequence (P70579 whole entry, looked up): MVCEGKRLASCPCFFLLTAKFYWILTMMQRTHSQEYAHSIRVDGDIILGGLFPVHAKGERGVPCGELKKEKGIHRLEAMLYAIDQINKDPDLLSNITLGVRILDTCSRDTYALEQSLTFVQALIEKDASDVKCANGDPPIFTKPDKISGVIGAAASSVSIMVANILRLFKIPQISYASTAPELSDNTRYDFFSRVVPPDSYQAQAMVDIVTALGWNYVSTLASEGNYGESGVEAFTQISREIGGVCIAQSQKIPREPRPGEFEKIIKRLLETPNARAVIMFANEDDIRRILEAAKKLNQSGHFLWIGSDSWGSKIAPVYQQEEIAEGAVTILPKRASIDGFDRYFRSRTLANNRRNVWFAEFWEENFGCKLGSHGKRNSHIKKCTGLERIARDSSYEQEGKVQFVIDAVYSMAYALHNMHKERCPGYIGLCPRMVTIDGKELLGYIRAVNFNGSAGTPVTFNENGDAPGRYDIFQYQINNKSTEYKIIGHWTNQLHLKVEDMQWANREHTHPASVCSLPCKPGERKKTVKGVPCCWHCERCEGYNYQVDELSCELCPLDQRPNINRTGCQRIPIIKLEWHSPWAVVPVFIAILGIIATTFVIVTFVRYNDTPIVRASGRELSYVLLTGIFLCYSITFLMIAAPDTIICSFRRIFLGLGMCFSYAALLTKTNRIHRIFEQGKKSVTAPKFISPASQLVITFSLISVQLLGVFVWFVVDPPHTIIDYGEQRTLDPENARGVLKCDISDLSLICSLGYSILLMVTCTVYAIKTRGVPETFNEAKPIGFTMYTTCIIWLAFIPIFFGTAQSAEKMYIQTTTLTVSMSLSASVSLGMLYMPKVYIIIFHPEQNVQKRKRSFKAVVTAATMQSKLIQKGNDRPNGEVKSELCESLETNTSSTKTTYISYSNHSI

| Structure (SMILES) | z-score |
| --- | --- |
| O=C(NCCCN1CCOCC1)c1ccc2c(=O)n(CCc3ccccc3)c(=O)[nH]c2c1 | 1.15 |
| COc1ccc(CS(=O)(=O)/C(Cl)=C(/Cl)C(=O)Nc2ccc(OC)nc2)cc1 | -0.34 |
| CCN(CC)S(=O)(=O)c1cc(C(=O)OCC(=O)NC2CCCc3ccccc32)ccc1C (stereo unspecified) | -0.154 |
| O=C(CNC(=O)c1cccc(F)c1)OCc1cc(=O)n2cc(Br)ccc2n1 | -0.354 |
| COc1cccc(CNS(=O)(=O)c2cc(Br)cc3c2N(C(C)=O)C(C)C3)c1 (stereo unspecified) | 0.241 |
| CCOc1ccccc1Nc1nc(-c2sc(NC(=O)c3ccc([N+](=O)[O-])cc3)nc2C)cs1 | 0.209 |
| COc1cccc2cc(C(=O)N3CCN(c4ncccn4)CC3)c(=O)oc12 | -0.344 |
| Cc1cc(Cl)ccc1OCC(=O)NC1CCCC1 | 0.0341 |
| CCC(=O)Nc1nc(-c2ccc3c(c2)OCCO3)cs1 | -0.0358 |
| CNc1ccc(Br)cc(C(=O)/C=C/c2ccc(OC)cc2OC)c1=O | -0.255 |
| Cn1c(-c2ccc(C(C)(C)C)cc2)n[nH]c1=S | 1.92 |
| COc1cc(NC(=O)c2ccc(COCC(F)(F)F)o2)cc(OC)c1OC | 2.1 |
| CCn1ncc(Cl)c1C(=O)Nc1cc(Cl)ccc1Cl | 0.0474 |
| CCOc1ncccc1C(=O)OCc1nnc(-c2ccccc2)o1 | -0.473 |
| CCC(c1nnc(SCC(=O)Nc2ccc(Cl)cc2C(F)(F)F)n1C1CCCCC1)N(C)C (stereo unspecified) | -0.456 |
| COc1cc(C2C(C(=O)N3CCOCC3)=C(C)NC3=C2C(=O)CCC3)ccc1OC(C)=O (stereo unspecified) | 0.401 |
| CC1(C)Cc2c(sc3[nH]c(=S)n(Cc4ccccc4)c(=O)c23)CO1 | 14.5 (active) |
| COCCCNC(=O)CS(=O)(=O)Cc1nc(-c2cccc(OC)c2)oc1C | 0.565 |
| COc1cc(-n2c(C)nc3cc(C(=O)N4CCOCC4)ccc32)cc(OC)c1OC | -0.458 |
| CCc1nc2ccccc2n1Cc1ccccc1OC | -0.822 |
| CCOC(=O)c1c(NC(=O)CSc2nnc(CNc3ccc(Cl)cc3)o2)sc(C)c1C | -0.783 |
| Nc1ccccc1NC(=O)c1ccccc1N | 0.194 |

| Structure (SMILES) | z-score |
| --- | --- |
| COc1ccc(N2C(=O)C3C4C=CC(CC4)C3C2=O)c([N+](=O)[O-])c1 (stereo unspecified) | -0.215 |
| CCOC(=O)c1nnn(CC(=O)Nc2ccccc2OC)c1C(=O)OCC | -0.326 |
| COc1ccc(-c2noc(-c3ccc(Cl)cc3[N+](=O)[O-])n2)cc1OC | -0.0457 |
| O=C(Cc1cccs1)N(Cc1ccco1)C1(C(=O)NC2CCCCC2)CCCCC1 | 1.89 |
| CCn1c(SCc2ccc(Cl)cc2)nnc1-c1ccccc1 | 3.4 (active) |
| Cc1cccc(-n2c(SCC(=O)Nc3ncc(Cl)cc3Cl)nc3ccccc32)c1 | -0.585 |
| Cc1ccc(OCC(O)Cn2c(=N)n(Cc3ccccc3)c3ccccc32)cc1 (stereo unspecified) | 4.01 (active) |
| N=c1n(CCN2CCCCC2)c2ccccc2n1CC(O)COc1ccccc1 (stereo unspecified) | 1.11 |
| O=c1cc(NS(=O)(=O)c2ccccc2)nc(SCc2ccc(Cl)cc2)[nH]1 | 0.485 |
| Cc1cc(C)c(NC(=O)C2CCCCN2C)c(C)c1 (stereo unspecified) | -0.0533 |
| Cc1ccccc1C(=O)NNC(=S)NC(=O)COc1ccccc1 | 4.25 (active) |
| Cn1c(C(=O)NCCCN2CCOCC2)cc2c(=O)n(C)c3ccccc3c21 | 0.0335 |
| Cc1ccc2c(c1)NC(=O)C(CC(=O)NCCCN1CCCC1)O2 (stereo unspecified) | 0.515 |
| Cc1ccc(-n2c(-c3ccc(Br)cc3)c[n+]3c2CCc2ccc4cccnc4c2-3)cc1 | 4.86 (active) |
| O=C(NC1CCCC1)c1cccc(NC(=O)c2ccco2)c1 | 0.253 |
| CC(C)(C)C(=O)NC1(C(F)(F)F)N=C2SCCN2C1=O (stereo unspecified) | -0.137 |
| COC(=O)c1ccccc1NC(=S)NC(=O)c1ccccc1C | 1.1 |
| Fc1cccc(Cl)c1CSc1nnc(COc2cccc3cccnc23)o1 | -0.675 |
| Cc1cccc(OCC(=O)NC(=S)N2CCCc3ccccc32)c1 | 7.99 (active) |
| O=C(COc1ccccc1)NC(=S)Nc1cccc([N+](=O)[O-])c1 | 11.8 (active) |
| CN(C)c1ccnc(NCc2ccccc2)c1C#N | -0.278 |
| Cc1occc1C(=O)Nc1ccccc1NC(=O)c1ccoc1C | 0.13 |

| Structure (SMILES) | z-score |
| --- | --- |
| C=CCN1C(=Nc2cccnc2)SCC1(O)c1ccc(C)cc1 (stereo unspecified) | 2.38 |
| CCOc1ccccc1NC(=O)Nc1cccc(C(C)=O)c1 | 3.62 (active) |
| CC12CC3CC(C)(C1)CC(C(=O)NC(=S)N1CCOCC1)(C3)C2 | 3.1 (active) |
| COc1cccc(C(=O)OCc2ccccc2C#N)c1O | -0.163 |
| Cc1c(NC(=O)N(C)C)c(=O)n(-c2ccccc2)n1C | -0.0915 |
| O=C(Cn1cnc2c(nnn2Cc2ccc(F)cc2)c1=O)N1CCN(c2ccccc2)CC1 | -0.0198 |
| Cn1c(SCC(=O)c2ccc(F)cc2)nnc1-c1ccccc1N | -0.0125 |
| N#Cc1cc([N+](=O)[O-])cnc1Nc1ccccc1 | -0.521 |
| CCOc1ccc(CCNC(=O)CN2CCN(Cc3ccccc3F)C2=O)cc1OCC | 0.219 |
| O=C(N/N=C(/CC(=O)c1cccs1)C(F)(F)F)c1ccc(O)cc1 | -0.828 |
| Cc1ccc(C2CC2c2n[nH]c(=S)n2-c2cccc(Cl)c2)cc1 (stereo unspecified) | 0.358 |
| Cc1ccc(C)c(OCC(=O)N/N=C/c2c(C)nn(-c3ccccc3)c2Cl)c1 | 2.98 |
| CCC(c1nnnn1CCOC)N(Cc1ccc(C)cc1)Cc1cc2cc(OC)ccc2[nH]c1=O (stereo unspecified) | 0.378 |
| CCOC(=O)CN1C(=O)C(C)(C)Oc2ccc(C(=O)Nc3ccccc3)cc21 | -0.637 |
| O=C(COCC(=O)N/N=C/c1ccccc1F)N/N=C/c1ccccc1F | -0.201 |
| Cn1c(-c2ccccc2)cccc1=O | 0.333 |
| CCOCCOc1nc2c(c(=O)n(C)c(=O)n2C)n1CCc1ccccc1 | -0.18 |
| Fc1ccc(C(c2nnnn2Cc2cccs2)N2CCN(C3CCCC3)CC2)cc1 (stereo unspecified) | 1.73 |
| Cc1nc(N2CCN(C)CC2)c2c(C)c(C(=O)Nc3ccc(C)c(F)c3)sc2n1 | -0.555 |
| CCC(Cc1ccccc1)NC(=O)C1CCC(CNc2c(N3CCCC3)c(=O)c2=O)CC1 (stereo unspecified) | 0.312 |
| O=C(CN1C(=O)c2cccc3cccc(c23)C1=O)N1CCN(c2ccccn2)CC1 | 8.64 (active) |
| Cc1nn(C)c(C)c1S(=O)(=O)N(CC(=O)NCCCOC(C)C)c1ccc(C(C)C)cc1 | -0.0899 |

| Structure (SMILES) | z-score |
| --- | --- |
| Cc1cc(C)cc(NC(=S)N=Nc2c(O)n(C)c3ccc(S(=O)(=O)N4CCOCC4)cc23)c1 | 0.616 |
| COc1ccc(-n2c(COc3ccc4ccccc4c3)nnc2SCC(=O)NCc2ccco2)cc1 | 0.832 |
| CC(C)(C)NC(=O)C(c1ccc(F)cc1)N(Cc1ccco1)C(=O)Cn1nnc(-c2cccs2)n1 (stereo unspecified) | -0.585 |
| O=C(Nc1ccccc1)C(=O)Nc1ccccn1 | -0.125 |
| CN1CCN(CC(=O)N2c3ccccc3C(C)(c3ccccc3)CC2(C)C)CC1 (stereo unspecified) | 3.59 (active) |
| CCOC(=O)C(NC(=O)CC)(Nc1nc2c(s1)CCCC2)C(F)(F)F (stereo unspecified) | -0.0129 |
| CCOCCCn1c(SCC(=O)/C(C#N)=C(\C)N)nc2ccccc2c1=O | -0.243 |
| CC(C)(C)c1n[nH]c(=S)n(/N=C/c2cccs2)c1=O | 0.25 |
| O=C(CSc1nnc2ccccn12)Nc1nsc(-c2ccccc2)n1 | 3.63 (active) |
| S=C(Nc1ccc(Cl)cc1)c1nc2ccccc2[nH]1 | 6.95 (active) |
| COc1cc2nc(-c3cccs3)oc(=O)c2cc1OC | -0.693 |
| CC(/C=N/n1c(-c2ccco2)n[nH]c1=S)=C\c1ccccc1 | 5.91 (active) |
| CN(C(=O)Nc1ccc(S(=O)(=O)N(C)C)cc1)C1CCCCC1 | -0.0267 |
| COc1ccc(NC(=O)c2nc[nH]c2C(=O)Nc2ccccc2C)cc1 | 0.48 |
| Cc1ccccc1CSc1nnc(NC(=O)C2COc3ccccc3O2)s1 (stereo unspecified) | 0.0129 |
| O=C(COc1ccc(F)cc1Br)N1CCc2ccccc21 | -0.0164 |
| CC1c2c([nH]c3ccccc23)CCC1C(=O)O (stereo unspecified) | 0.673 |
| COc1ccccc1C(c1nnnn1C(C)(C)C)N1CCN(Cc2ccncc2)CC1 (stereo unspecified) | -0.332 |
| Cc1ccc(OCC(O)Cn2c(=N)n(CCN3CCCCC3)c3ccccc32)cc1 (stereo unspecified) | 4.9 (active) |
| CCC(=O)N1CCN(c2ccccc2NC(=O)COc2cc(C)ccc2C(C)C)CC1 | 0.696 |
| O=C(Nc1ccc(Cl)cc1)NC1CCCCC1 | 0.269 |
| COc1cc(/C=N/OCC(=O)NC2CCCCC2)ccc1OCc1ccccc1 | -0.752 |

| Structure (SMILES) | z-score |
| --- | --- |
| O=C(COc1ccc(Cl)cc1Cl)OCC(=O)N1CCCc2ccccc21 | -0.0629 |
| O=C(CN1CCOCC1)Nc1ccccc1C(=O)O | -0.257 |
| CCn1cc(C2=NC(C)(C)CO2)c2ccccc21 | -0.521 |
| Cc1cc(CC(C)C)n(-c2nc3ccccc3c(=O)n2OCC(N)=O)n1 | 3.83 (active) |
| O=C1CC(c2cccc(Br)c2)c2cc3c(cc2N1)CCC3 (stereo unspecified) | -0.00205 |
| COc1ccc(/C=C/C(=O)Nc2ccc(N3CCOCC3)cc2)cc1 | -0.219 |
| O=C(N/N=C/c1cccn1-c1ccc([N+](=O)[O-])cc1)C(O)c1ccccc1 (stereo unspecified) | 0.181 |
| COn1c(=O)c(-c2cccs2)[n+]([O-])c2ccccc21 | 1.16 |
| O=C(NC(=S)Nc1ccc(N2CCCCC2)cc1)c1cccs1 | 11 (active) |
| O=C(NN=C1C2CC3CC(C2)CC1C3)c1cccs1 | 0.589 |
| CCOC(=O)c1cccc(NS(=O)(=O)c2c(C)[nH]c(=O)[nH]c2=O)c1 | -0.0134 |
| O=C(NC1CCc2ccccc21)C1CCN(S(=O)(=O)c2ccc(Cl)cc2)CC1 (stereo unspecified) | 2.31 |
| Cc1[nH]c2ccccc2c1NC(=O)CN1CCN(Cc2ccc3c(c2)OCO3)CC1 | -0.288 |
| COc1ccc(OC)c(C(=O)COC(=O)C2CC3CCCC(C2)C3=O)c1 (stereo unspecified) | 1.3 |
| O=C(O)C1CCCCC1C(=O)Nc1cc(Cl)ccc1Cl (stereo unspecified) | 2.08 |
| O=C(CSc1ncnc2c1cnn2-c1ccc(F)cc1)NCc1ccc2c(c1)OCO2 | 0.54 |
| CS(=O)(=O)c1ccc2nc(NC(=O)C3C4C=CC(C4)C3C(=O)O)sc2c1 (stereo unspecified) | 4.92 (active) |
| c1ccc2c(-c3nnc4n3CCCCC4)cc(-c3ccncc3)nc2c1 | 0.284 |
